{"source": "paper PMC11006913", "experiment_in_all_cases": "PBM; 200 nM protein, PBS", "settings_in_all_cases": "dsDNA, one strand shown", "key": {"HESX1": {"biological_target": "HESX1 (Homo sapiens, UniProt Q9UBX0 95-180, F115L)", "sequence (Q9UBX0 95-180 F115L)": "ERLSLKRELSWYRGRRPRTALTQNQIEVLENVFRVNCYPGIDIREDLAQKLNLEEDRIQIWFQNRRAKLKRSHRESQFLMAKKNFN"}, "NKX3-2 [1]": {"biological_target": "NKX3-2 (Homo sapiens, UniProt P78367 192-278, P234S)", "sequence (P78367 192-278 P234S)": "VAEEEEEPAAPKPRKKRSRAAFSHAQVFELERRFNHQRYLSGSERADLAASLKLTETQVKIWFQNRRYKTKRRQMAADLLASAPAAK"}, "NKX3-2 [2]": {"biological_target": "NKX3-2 (Homo sapiens, UniProt P78367 192-278)", "sequence (P78367 192-278)": "as the sequence (P78367 192-278 P234S) above, with S43P counted along it"}, "NKX2-6": {"biological_target": "T1, NKX2-6 (Homo sapiens, UniProt A6NCS4 118-204, F151L)", "T1 sequence": "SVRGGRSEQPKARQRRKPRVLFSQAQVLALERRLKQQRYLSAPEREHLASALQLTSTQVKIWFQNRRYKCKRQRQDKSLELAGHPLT"}, "HOXC9": {"biological_target": "HOXC9 (Homo sapiens, UniProt P31274 178-260, R222W)", "sequence (P31274 178-260 R222W)": "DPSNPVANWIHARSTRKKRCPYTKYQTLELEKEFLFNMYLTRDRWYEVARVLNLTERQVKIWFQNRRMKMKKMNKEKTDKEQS"}, "PAX4": {"biological_target": "T2, PAX4 (Homo sapiens, UniProt O43316 9-242, R227W)", "T2 sequence": "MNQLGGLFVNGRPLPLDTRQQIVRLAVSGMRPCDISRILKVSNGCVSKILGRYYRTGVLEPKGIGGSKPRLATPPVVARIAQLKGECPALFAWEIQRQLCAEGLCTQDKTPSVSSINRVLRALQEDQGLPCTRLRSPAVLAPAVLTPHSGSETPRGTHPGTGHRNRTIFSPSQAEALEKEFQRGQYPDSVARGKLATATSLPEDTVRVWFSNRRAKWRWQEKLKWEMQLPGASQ"}, "HOXD13": {"biological_target": "HOXD13 (Homo sapiens, UniProt P35453 263-343, T313A)", "sequence (P35453 263-343 T313A)": "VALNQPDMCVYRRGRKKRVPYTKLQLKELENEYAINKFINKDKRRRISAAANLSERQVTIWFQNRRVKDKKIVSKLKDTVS"}, "MSX2": {"biological_target": "MSX2 (Homo sapiens, UniProt P35548 130-214, F161Y)", "sequence (P35548 130-214 F161Y)": "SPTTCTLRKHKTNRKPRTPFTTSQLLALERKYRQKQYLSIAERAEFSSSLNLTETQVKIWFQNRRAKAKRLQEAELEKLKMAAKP"}}, "data": [{"sequence": "CTTATTAA", "values": [{"measurement": "binding signal", "setting": "HESX1", "result": "7.74 upbm affinity estimate (log intensity, higher = more binding, comparable within an allelic series)"}]}, {"sequence": "ACCACGGC", "values": [{"measurement": "binding signal", "setting": "NKX3-2 [1]", "result": "10.5 upbm affinity estimate (log intensity, higher = more binding, comparable within an allelic series)"}, {"measurement": "binding signal", "setting": "NKX3-2 [2]", "result": "10.5 upbm affinity estimate (log intensity, higher = more binding, comparable within an allelic series)"}]}, {"sequence": "AAACACTT", "values": [{"measurement": "binding signal", "setting": "NKX2-6", "result": "10.9 upbm affinity estimate (log intensity, higher = more binding, comparable within an allelic series)"}]}, {"sequence": "CGGGTCGA", "values": [{"measurement": "binding signal", "setting": "NKX3-2 [1]", "result": "10.6 upbm affinity estimate (log intensity, higher = more binding, comparable within an allelic series)"}, {"measurement": "binding signal", "setting": "NKX3-2 [2]", "result": "10.6 upbm affinity estimate (log intensity, higher = more binding, comparable within an allelic series)"}]}, {"sequence": "ATAAAAAA", "values": [{"measurement": "binding signal", "setting": "HOXC9", "result": "11.1 upbm affinity estimate (log intensity, higher = more binding, comparable within an allelic series)"}]}, {"sequence": "AAGAGTGG", "values": [{"measurement": "binding signal", "setting": "NKX3-2 [1]", "result": "12.5 upbm affinity estimate (log intensity, higher = more binding, comparable within an allelic series)"}, {"measurement": "binding signal", "setting": "NKX3-2 [2]", "result": "12.7 upbm affinity estimate (log intensity, higher = more binding, comparable within an allelic series)"}]}, {"sequence": "CGAGTGCA", "values": [{"measurement": "binding signal", "setting": "NKX3-2 [1]", "result": "11.7 upbm affinity estimate (log intensity, higher = more binding, comparable within an allelic series)"}, {"measurement": "binding signal", "setting": "NKX3-2 [2]", "result": "11.8 upbm affinity estimate (log intensity, higher = more binding, comparable within an allelic series)"}]}, {"sequence": "CATATTAG", "values": [{"measurement": "binding signal", "setting": "PAX4", "result": "10.9 upbm affinity estimate (log intensity, higher = more binding, comparable within an allelic series)"}]}, {"sequence": "CACGGACC", "values": [{"measurement": "binding signal", "setting": "NKX3-2 [1]", "result": "10.6 upbm affinity estimate (log intensity, higher = more binding, comparable within an allelic series)"}, {"measurement": "binding signal", "setting": "NKX3-2 [2]", "result": "10.6 upbm affinity estimate (log intensity, higher = more binding, comparable within an allelic series)"}]}, {"sequence": "AACACTTG", "values": [{"measurement": "binding signal", "setting": "NKX2-6", "result": "10.8 upbm affinity estimate (log intensity, higher = more binding, comparable within an allelic series)"}]}, {"sequence": "ACTATTAA", "values": [{"measurement": "binding signal", "setting": "HOXD13", "result": "11.6 upbm affinity estimate (log intensity, higher = more binding, comparable within an allelic series)"}]}, {"sequence": "ATATGAGG", "values": [{"measurement": "binding signal", "setting": "NKX3-2 [1]", "result": "11.6 upbm affinity estimate (log intensity, higher = more binding, comparable within an allelic series)"}, {"measurement": "binding signal", "setting": "NKX3-2 [2]", "result": "11.6 upbm affinity estimate (log intensity, higher = more binding, comparable within an allelic series)"}]}, {"sequence": "AGAAGTGG", "values": [{"measurement": "binding signal", "setting": "NKX3-2 [1]", "result": "12.5 upbm affinity estimate (log intensity, higher = more binding, comparable within an allelic series)"}, {"measurement": "binding signal", "setting": "NKX3-2 [2]", "result": "12.7 upbm affinity estimate (log intensity, higher = more binding, comparable within an allelic series)"}]}, {"sequence": "CAAGTGTC", "values": [{"measurement": "binding signal", "setting": "NKX2-6", "result": "10.6 upbm affinity estimate (log intensity, higher = more binding, comparable within an allelic series)"}]}, {"sequence": "AATAAATT", "values": [{"measurement": "binding signal", "setting": "HOXC9", "result": "11.1 upbm affinity estimate (log intensity, higher = more binding, comparable within an allelic series)"}]}, {"sequence": "AATTACAA", "values": [{"measurement": "binding signal", "setting": "MSX2", "result": "12.9 upbm affinity estimate (log intensity, higher = more binding, comparable within an allelic series)"}]}, {"sequence": "ACTTAAGG", "values": [{"measurement": "binding signal", "setting": "NKX2-6", "result": "10.6 upbm affinity estimate (log intensity, higher = more binding, comparable within an allelic series)"}]}, {"sequence": "ATGCCGAC", "values": [{"measurement": "binding signal", "setting": "NKX3-2 [1]", "result": "10.6 upbm affinity estimate (log intensity, higher = more binding, comparable within an allelic series)"}, {"measurement": "binding signal", "setting": "NKX3-2 [2]", "result": "10.6 upbm affinity estimate (log intensity, higher = more binding, comparable within an allelic series)"}]}, {"sequence": "AGTGGTCC", "values": [{"measurement": "binding signal", "setting": "NKX3-2 [1]", "result": "11.9 upbm affinity estimate (log intensity, higher = more binding, comparable within an allelic series)"}, {"measurement": "binding signal", "setting": "NKX3-2 [2]", "result": "11.9 upbm affinity estimate (log intensity, higher = more binding, comparable within an allelic series)"}]}, {"sequence": "GCCACTCA", "values": [{"measurement": "binding signal", "setting": "NKX3-2 [1]", "result": "12.6 upbm affinity estimate (log intensity, higher = more binding, comparable within an allelic series)"}, {"measurement": "binding signal", "setting": "NKX3-2 [2]", "result": "12.7 upbm affinity estimate (log intensity, higher = more binding, comparable within an allelic series)"}]}, {"sequence": "ACACTTAC", "values": [{"measurement": "binding signal", "setting": "NKX2-6", "result": "10.6 upbm affinity estimate (log intensity, higher = more binding, comparable within an allelic series)"}, {"measurement": "binding signal", "setting": "NKX3-2 [1]", "result": "12.5 upbm affinity estimate (log intensity, higher = more binding, comparable within an allelic series)"}]}, {"sequence": "CGAAGTGC", "values": [{"measurement": "binding signal", "setting": "NKX3-2 [1]", "result": "12.5 upbm affinity estimate (log intensity, higher = more binding, comparable within an allelic series)"}]}, {"sequence": "ATAAAATC", "values": [{"measurement": "binding signal", "setting": "HOXC9", "result": "11.1 upbm affinity estimate (log intensity, higher = more binding, comparable within an allelic series)"}]}, {"sequence": "GAAGTGTC", "values": [{"measurement": "binding signal", "setting": "NKX3-2 [1]", "result": "12.2 upbm affinity estimate (log intensity, higher = more binding, comparable within an allelic series)"}, {"measurement": "binding signal", "setting": "NKX3-2 [2]", "result": "12.3 upbm affinity estimate (log intensity, higher = more binding, comparable within an allelic series)"}]}, {"sequence": "ATTAAAAA", "values": [{"measurement": "binding signal", "setting": "HOXC9", "result": "11 upbm affinity estimate (log intensity, higher = more binding, comparable within an allelic series)"}]}, {"sequence": "AAGGAGTG", "values": [{"measurement": "binding signal", "setting": "NKX3-2 [1]", "result": "11.9 upbm affinity estimate (log intensity, higher = more binding, comparable within an allelic series)"}, {"measurement": "binding signal", "setting": "NKX3-2 [2]", "result": "12 upbm affinity estimate (log intensity, higher = more binding, comparable within an allelic series)"}]}, {"sequence": "AAGTGCTA", "values": [{"measurement": "binding signal", "setting": "NKX2-6", "result": "10.6 upbm affinity estimate (log intensity, higher = more binding, comparable within an allelic series)"}]}, {"sequence": "AAGTGTTC", "values": [{"measurement": "binding signal", "setting": "NKX2-6", "result": "10.8 upbm affinity estimate (log intensity, higher = more binding, comparable within an allelic series)"}]}, {"sequence": "ACAAGTGT", "values": [{"measurement": "binding signal", "setting": "NKX2-6", "result": "10.6 upbm affinity estimate (log intensity, higher = more binding, comparable within an allelic series)"}]}, {"sequence": "ATTATTAG", "values": [{"measurement": "binding signal", "setting": "PAX4", "result": "10.9 upbm affinity estimate (log intensity, higher = more binding, comparable within an allelic series)"}]}, {"sequence": "AAGTGCCA", "values": [{"measurement": "binding signal", "setting": "NKX3-2 [1]", "result": "12.6 upbm affinity estimate (log intensity, higher = more binding, comparable within an allelic series)"}, {"measurement": "binding signal", "setting": "NKX3-2 [2]", "result": "12.8 upbm affinity estimate (log intensity, higher = more binding, comparable within an allelic series)"}]}, {"sequence": "ACCGAACC", "values": [{"measurement": "binding signal", "setting": "NKX3-2 [1]", "result": "10.6 upbm affinity estimate (log intensity, higher = more binding, comparable within an allelic series)"}, {"measurement": "binding signal", "setting": "NKX3-2 [2]", "result": "10.7 upbm affinity estimate (log intensity, higher = more binding, comparable within an allelic series)"}]}, {"sequence": "AAGTGTCT", "values": [{"measurement": "binding signal", "setting": "NKX2-6", "result": "10.6 upbm affinity estimate (log intensity, higher = more binding, comparable within an allelic series)"}]}, {"sequence": "CGTGGGAA", "values": [{"measurement": "binding signal", "setting": "NKX3-2 [1]", "result": "10.6 upbm affinity estimate (log intensity, higher = more binding, comparable within an allelic series)"}, {"measurement": "binding signal", "setting": "NKX3-2 [2]", "result": "10.6 upbm affinity estimate (log intensity, higher = more binding, comparable within an allelic series)"}]}, {"sequence": "CTGTAAAA", "values": [{"measurement": "binding signal", "setting": "HOXD13", "result": "11.6 upbm affinity estimate (log intensity, higher = more binding, comparable within an allelic series)"}]}, {"sequence": "GCCCTCAA", "values": [{"measurement": "binding signal", "setting": "NKX3-2 [1]", "result": "11.6 upbm affinity estimate (log intensity, higher = more binding, comparable within an allelic series)"}, {"measurement": "binding signal", "setting": "NKX3-2 [2]", "result": "11.7 upbm affinity estimate (log intensity, higher = more binding, comparable within an allelic series)"}]}, {"sequence": "AAATTATT", "values": [{"measurement": "binding signal", "setting": "HESX1", "result": "7.73 upbm affinity estimate (log intensity, higher = more binding, comparable within an allelic series)"}]}, {"sequence": "AGAGGGCA", "values": [{"measurement": "binding signal", "setting": "NKX3-2 [1]", "result": "11.8 upbm affinity estimate (log intensity, higher = more binding, comparable within an allelic series)"}, {"measurement": "binding signal", "setting": "NKX3-2 [2]", "result": "11.8 upbm affinity estimate (log intensity, higher = more binding, comparable within an allelic series)"}]}, {"sequence": "CACGGGCA", "values": [{"measurement": "binding signal", "setting": "NKX3-2 [1]", "result": "10.5 upbm affinity estimate (log intensity, higher = more binding, comparable within an allelic series)"}, {"measurement": "binding signal", "setting": "NKX3-2 [2]", "result": "10.6 upbm affinity estimate (log intensity, higher = more binding, comparable within an allelic series)"}]}, {"sequence": "CACTCTCG", "values": [{"measurement": "binding signal", "setting": "NKX3-2 [1]", "result": "11.9 upbm affinity estimate (log intensity, higher = more binding, comparable within an allelic series)"}, {"measurement": "binding signal", "setting": "NKX3-2 [2]", "result": "12 upbm affinity estimate (log intensity, higher = more binding, comparable within an allelic series)"}]}, {"sequence": "AAGCCGCC", "values": [{"measurement": "binding signal", "setting": "NKX3-2 [1]", "result": "10.7 upbm affinity estimate (log intensity, higher = more binding, comparable within an allelic series)"}, {"measurement": "binding signal", "setting": "NKX3-2 [2]", "result": "10.7 upbm affinity estimate (log intensity, higher = more binding, comparable within an allelic series)"}]}, {"sequence": "GAGTGACA", "values": [{"measurement": "binding signal", "setting": "NKX3-2 [1]", "result": "11.4 upbm affinity estimate (log intensity, higher = more binding, comparable within an allelic series)"}, {"measurement": "binding signal", "setting": "NKX3-2 [2]", "result": "11.5 upbm affinity estimate (log intensity, higher = more binding, comparable within an allelic series)"}]}]}
